The record followed here is PubChem BioAssay (NCATS).

Test [1] has as its target Lysosomal acid glucosylceramidase (Homo sapiens) (UniProt P04062). The test can be described thus: Glucocerebrosidase-p2 (AID 348; in the data active means potency below about 10 µM; further: potency means the concentration at half of the fitted maximal effect). Conditions: purified GBA, blue fluorogenic substrate, 40 min. The essentials:
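Normal human glucocerebrosidase (0.2 nM) with blue fluorogenic substrate (80 uM final) in citrate/phosphate pH 5.9 with 10mM sodium taurocholate, 0.01% tween-20; 40 min RT, NaOH/glycine stop; fluorescence Ex 365/Em 440; AC50 from a titration from 0.6 nM upwards.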

A short description of test [2]: AP1 Signaling Pathway (AID 357).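 Further: ME-180 reporter cells stimulated with EGF at its EC50 level; on the % scale 0 is the no-effect control and ±100 the full control effect.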 Particulars: ME-180 AP-1-bla reporter, EGF-induced, beta-lactamase ratio, 5 h; at 7.69 µM (top of the series) unless noted. The essentials:
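A ratiometric CCF4 readout (405 nm excitation; 460 and 530 nm emission) quantified AP-1-driven beta-lactamase in ME-180 cells after 5 h with compound and EC50 EGF; AC50 values were derived for activators and inhibitors.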

Test [3] deals with Cytochrome P450 1A2 (Homo sapiens) (UniProt P05177). The test can be described thus: p450-cyp1a2 (AID 410; calls by dose curve; further: potency means the concentration at half of the fitted maximal effect;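 on activity change, negative = inhibition: -100% = full effect of reference inhibitor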). Particulars: recombinant CYP1A2, luciferin-ME demethylation, luminescence; series mostly up to 11.4 µM. The essentials: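 Luminescent demethylation readout: Luciferin-ME (100uM, equal to Km) turned over by 20nM CYP1A2 for 60 min at room temperature after NADPH regeneration addition, following 10 min compound preincubation. Normalization used 57 uM furafylline as full inhibition.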
Cytochrome P450 1A2 (Homo sapiens), sequence (P05177 whole entry, looked up): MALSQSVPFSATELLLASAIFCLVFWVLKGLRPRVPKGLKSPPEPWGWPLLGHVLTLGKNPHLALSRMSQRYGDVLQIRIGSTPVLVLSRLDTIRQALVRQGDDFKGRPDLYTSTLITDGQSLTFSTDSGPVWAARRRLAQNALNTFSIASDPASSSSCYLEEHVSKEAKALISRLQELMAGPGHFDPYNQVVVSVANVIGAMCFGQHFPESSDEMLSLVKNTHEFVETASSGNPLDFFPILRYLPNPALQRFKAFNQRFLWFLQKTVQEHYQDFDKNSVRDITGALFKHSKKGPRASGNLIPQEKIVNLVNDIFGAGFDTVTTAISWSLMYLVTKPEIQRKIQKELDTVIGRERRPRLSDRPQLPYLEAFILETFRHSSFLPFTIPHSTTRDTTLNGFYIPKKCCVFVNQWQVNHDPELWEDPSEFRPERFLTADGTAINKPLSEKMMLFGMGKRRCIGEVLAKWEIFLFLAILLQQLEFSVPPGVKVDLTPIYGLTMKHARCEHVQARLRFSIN

Test [4] is described as follows: NFAT Signaling Pathway (AID 444).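 Further: carbachol stimulus at about its EC50 of 1 µM final; on the % scale 0 is the no-effect control and ±100 the full control effect.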 Conditions: Jurkat NFAT-bla M1, carbachol, beta-lactamase ratio, 5 h; at 7.69 µM (top of the series) unless noted. Put shortly: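 Read-out: CCF4 FRET ratio (460 nm/530 nm) after 1 h RT dye loading, used for %activity and AC50 from titration series. Cells: Jurkat NFAT-β-lactamase/M1 line, treated with compound plus 1 uM carbachol for 5 h, 37 °C.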

Test [5] can be described thus: Stat Signaling Pathway (AID 446).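 Further: ME-180 cervical cancer cells given 40 pM IL-6 alongside compound; SIE-controlled beta-lactamase reporter measured as 460/530 nm FRET emission ratio; on the % scale 0 is the no-effect control and ±100 the full control effect.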 Conditions: ME-180 (cervical carcinoma) SIE beta-lactamase reporter, IL-6 stimulated, 5 h; at 7.69 µM (top of the series) unless noted. The essentials:
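Emission at 460 and 530 nm (excitation 405 nm) reports SIE-controlled beta-lactamase in ME-180 cells. Cells received compound with 40 pM IL-6 for 5 hrs at 37 C; data scaled between 300 pM IL-6 and 125 nM JAK-inhibitor controls.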

Test [6] addresses Glucocorticoid receptor (Homo sapiens) (UniProt P04150). The test can be described thus: GR-GFP Redistribution (AID 450;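 active means compounds whose dose series gives a full or clear partial fitted curve of increased nuclear translocation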; further: potency means the concentration at half of the fitted maximal effect). Conditions: U2OS GR-GFP nuclear translocation, laser cytometry, 2 h.
Test [7] has the same target. The test can be described thus: GR-EFC Redistribution (AID 451; calls by dose curve; further: potency means the concentration at half of the fitted maximal effect). Particulars: CHO-K1 GR-EFC translocation, beta-gal luminescence, 2 h. The essentials:
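Translocation of GR-ED fusion to nuclear EA restores b-gal, read by luminescence after 1 h room-temperature detection. Engineered CHO-K1 biosensor cells, 1,000/well, exposed 2 h at 37 C to titrations up to 46 uM final.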

For test [8], the target named is Mitogen-activated protein kinase 10 (Mus musculus) (UniProt Q61831). The test can be described thus: JNK3 AlphaScreen Assay (AID 530).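 Further: kinase came from lysate of stimulated human HepG2 cells; signal reports phosphorylation of biotinylated GST-cJun 1-79 at Ser73 with 10 µM ATP; on the % scale 0 is the no-effect control and ±100 the full control effect.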 Particulars: JNK3 lysate, c-Jun phosphorylation; series mostly up to 11.4 µM. Put shortly: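 qHTS titrations with 15 min compound pre-incubation before adding ATP (10 uM final). Read-out: AlphaScreen of Ser73-phosphorylated biotin-GST-cJun using HepG2 lysate JNK3 activated by IL-1β and TNFα.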

In test [9] the target is 3',5'-cyclic-AMP phosphodiesterase 4B (Homo sapiens) (UniProt Q07343). The test can be described thus: qHTS Assay for Inhibitors of PDE-IV (AID 607; active means well fitted activation curve with a large enough effect in the main read-out, with a control signal flat, not every such curve was filed as active; further: % of control where 0% means no effect). Conditions: HEK293 ACTOne CNG channel cells, membrane potential fluorescence; series mostly up to 22.9 µM. Put shortly:
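The readout is membrane depolarisation from a cAMP-sensing CNG channel, detected with a potential dye at ex 535/em 590. Cells were HEK293-derived (endogenous PDE-IV) at 1000 cells/well, titrated up to 22.9 uM final.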
(Quantitative high-throughput screening tests each substance at several concentrations.)

SMILES strings stand for the structures. Values without a mark were called inactive. Results filed as inconclusive are left out. The source made the active and inactive calls. Unless noted, the call rests on the fitted dose curve; in most records, active means well fitted curve in either direction with a large enough effect (not every such curve was filed as active); inconclusive means small, poorly fitted or top-dose-only effect, or another doubt; inactive means flat fitted curve, though single readings scatter. Bounds are passed on as bounds.

Lysosomal acid glucosylceramidase (Homo sapiens), sequence (P04062 whole entry, looked up): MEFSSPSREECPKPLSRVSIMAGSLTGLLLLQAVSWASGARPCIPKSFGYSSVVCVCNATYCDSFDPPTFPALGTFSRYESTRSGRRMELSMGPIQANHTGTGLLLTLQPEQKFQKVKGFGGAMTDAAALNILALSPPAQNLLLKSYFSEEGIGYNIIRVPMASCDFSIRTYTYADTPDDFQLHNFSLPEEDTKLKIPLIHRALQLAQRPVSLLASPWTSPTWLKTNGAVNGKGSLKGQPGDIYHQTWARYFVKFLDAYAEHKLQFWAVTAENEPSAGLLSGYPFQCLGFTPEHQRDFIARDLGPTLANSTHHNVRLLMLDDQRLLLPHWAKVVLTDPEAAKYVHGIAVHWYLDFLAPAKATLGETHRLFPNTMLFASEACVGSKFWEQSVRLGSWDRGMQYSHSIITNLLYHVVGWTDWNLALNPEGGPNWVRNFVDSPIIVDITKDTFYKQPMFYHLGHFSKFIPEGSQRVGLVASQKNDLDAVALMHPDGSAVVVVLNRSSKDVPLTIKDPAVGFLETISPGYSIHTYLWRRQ
3',5'-cyclic-AMP phosphodiesterase 4B (Homo sapiens), sequence (Q07343 whole entry, looked up): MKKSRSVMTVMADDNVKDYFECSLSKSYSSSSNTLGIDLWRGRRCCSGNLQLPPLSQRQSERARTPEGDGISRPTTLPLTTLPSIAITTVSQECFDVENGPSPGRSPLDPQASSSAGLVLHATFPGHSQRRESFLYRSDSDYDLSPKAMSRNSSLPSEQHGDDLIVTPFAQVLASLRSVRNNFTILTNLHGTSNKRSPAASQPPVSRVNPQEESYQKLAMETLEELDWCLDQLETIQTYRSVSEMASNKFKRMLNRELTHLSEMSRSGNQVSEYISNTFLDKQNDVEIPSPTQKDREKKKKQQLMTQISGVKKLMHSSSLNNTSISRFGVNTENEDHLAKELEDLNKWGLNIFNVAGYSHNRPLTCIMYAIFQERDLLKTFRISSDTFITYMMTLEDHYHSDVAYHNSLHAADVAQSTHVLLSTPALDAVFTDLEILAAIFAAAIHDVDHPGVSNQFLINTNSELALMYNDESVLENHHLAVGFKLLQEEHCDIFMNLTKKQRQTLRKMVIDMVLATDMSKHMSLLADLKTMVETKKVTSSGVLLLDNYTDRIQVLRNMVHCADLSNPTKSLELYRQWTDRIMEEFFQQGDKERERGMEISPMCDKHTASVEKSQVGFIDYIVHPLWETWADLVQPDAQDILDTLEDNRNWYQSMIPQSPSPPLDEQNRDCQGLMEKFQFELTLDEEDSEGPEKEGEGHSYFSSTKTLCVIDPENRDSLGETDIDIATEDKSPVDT
Glucocorticoid receptor (Homo sapiens), sequence (P04150 whole entry, looked up): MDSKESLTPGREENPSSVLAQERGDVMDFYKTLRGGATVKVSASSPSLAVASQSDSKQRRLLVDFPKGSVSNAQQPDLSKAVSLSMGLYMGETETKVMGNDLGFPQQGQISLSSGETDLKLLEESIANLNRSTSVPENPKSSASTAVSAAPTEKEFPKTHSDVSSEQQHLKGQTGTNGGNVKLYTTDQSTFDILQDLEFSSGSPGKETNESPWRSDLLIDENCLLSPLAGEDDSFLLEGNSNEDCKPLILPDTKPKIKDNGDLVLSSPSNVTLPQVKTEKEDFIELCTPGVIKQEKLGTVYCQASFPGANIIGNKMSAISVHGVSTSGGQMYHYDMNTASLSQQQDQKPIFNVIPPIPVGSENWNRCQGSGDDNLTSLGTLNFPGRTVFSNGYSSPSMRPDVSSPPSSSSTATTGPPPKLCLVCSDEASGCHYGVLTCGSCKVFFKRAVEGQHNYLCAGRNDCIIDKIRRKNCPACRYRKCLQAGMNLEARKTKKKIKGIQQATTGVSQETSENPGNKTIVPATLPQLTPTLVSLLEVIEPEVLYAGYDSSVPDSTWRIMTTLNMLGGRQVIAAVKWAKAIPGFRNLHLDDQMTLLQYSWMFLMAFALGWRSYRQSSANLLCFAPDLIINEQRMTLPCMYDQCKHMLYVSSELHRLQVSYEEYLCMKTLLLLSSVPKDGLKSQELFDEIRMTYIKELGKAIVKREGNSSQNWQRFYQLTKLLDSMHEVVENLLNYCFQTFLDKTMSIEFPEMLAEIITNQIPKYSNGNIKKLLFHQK

Turning to `O=S(=O)(O)[C@@H](c1ccccc1)[C@@H](O)c1ccccc1`, the Potency in test [1] was > 11.4 µM; in test [6], > 46 µM; in [7], > 9.22 µM. Also, the activity change, negative = inhibition was 1.17% in [2], -13.9% [at 2.29 µM] in [3] and 8.34% in test [4]. The activity, negative = inhibition in [5] is 8.88%. Moreover, the Potency entry in test [8] and in test [9] was “inactive” in each case.

Take `O=C(O)c1ccc(C(=O)Nc2cccc3ccccc23)c(C(=O)O)c1`: the Potency was > 11.4 µM in test [1], > 46 µM in test [6] and > 9.22 µM in [7]. In addition, the results for the activity change, negative = inhibition in test [2], in test [3] and in [4] were 4.87%, -6.2% [at 2.29 µM] and 5.96%, respectively. For the same molecule, in test [5], the activity, negative = inhibition is 0.708%. Also, the Potency result in test [8] and in [9] was “inactive” in each case.

Take `NC(N)=N/N=C\c1ccc(O)c(C(=O)O)c1`: the Potency in test [1] is > 11.4 µM; in test [6] it was > 46 µM; in test [7] it was > 9.22 µM. Also, the activity change, negative = inhibition in [2] was 12.8%; in [3] it was -11.9% [at 2.29 µM]; in test [4] it was 14.8%. Moreover, the activity, negative = inhibition in [5] was -1.78%. For the same molecule, the Potency entry in test [8] and in [9] was “inactive” each time.

With `Cc1ccnc(NS(=O)(=O)c2ccc(N=[N+]=[N-])cc2)n1`, the Potency was > 11.4 µM in test [1], > 46 µM in test [6] and > 9.22 µM in test [7]. In addition, the activity change, negative = inhibition in test [2] is -2.39%; in [4], 4.09%. Further, the Potency entry in test [3], in test [8] and in test [9] was “inactive” in each case. For the same molecule, the activity, negative = inhibition in [5] is 1.25%.

As to `Oc1c(Cl)cc(CN(Cc2cc(Cl)c(O)c(Cl)c2)C2CCCCC2)cc1Cl`, the Potency is > 11.4 µM in test [1], > 46 µM in [6] and > 9.22 µM in test [7]. Further, the activity change, negative = inhibition in test [2] was 4.05%; in test [3], 11.3% [at 2.29 µM]; in test [4], 1.82%. In addition, the activity, negative = inhibition in [5] was -25.8%. Moreover, the Potency result in test [8] and in [9] was “inactive” throughout.

With `N#CC1(Nc2ccc(-c3ccc(NC4(C#N)CCCC4)cc3)cc2)CCCC1`, the Potency was > 11.4 µM in test [1], 3.16 µM (active) in test [3], > 46 µM in test [6] and > 9.22 µM in [7]. Moreover, the activity change, negative = inhibition in [2] was -7.74%; in [4], 14.8%. Moreover, the activity, negative = inhibition in [5] was 19%. The Potency entry in [8] and in test [9] was “inactive” throughout.

As to `O=S(=O)(O)c1ccc(O)c2ncccc12.O=S(=O)(O)c1ccc(O)c2ncccc12.[Zn]`, the Potency is > 11.4 µM in [1], 0.631 µM (active) in test [3], > 46 µM in [6] and > 9.22 µM in [7]. Besides, the values for the activity change, negative = inhibition in [2] and in test [4] were 6.49% and -15.3%, respectively. Further, the activity, negative = inhibition in test [5] was 7.8%. The Potency result in test [8] and in [9] was “inactive” throughout.

Consider `CC(C)C(=O)Cc1ccc2ccccc2n1`, for which the Potency is > 11.4 µM in test [1], 3.16 µM (active) in [3], > 46 µM in test [6] and > 9.22 µM in [7]. The activity change, negative = inhibition is -4.8% in [2] and 12.2% in test [4]. The activity, negative = inhibition in [5] is 3.27%. Besides, the Potency entry in [8] and in test [9] was “inactive” each time.

`N#CC[N+]1(Cc2ccccn2)CCCC1`: the Potency in [1] was > 11.4 µM; in [6] it was > 46 µM; in [7], > 9.22 µM. In addition, the activity change, negative = inhibition in test [2] is -12.2%; in [3], 3.4% [at 2.29 µM]; in test [4], 0.385%. Further, the activity, negative = inhibition in test [5] was -1.41%. Moreover, the Potency entry in test [8] and in test [9] was “inactive” each time.

For the molecule `Nc1cc(C(=O)O)[nH]c(=O)n1`, the Potency in [1] was > 11.4 µM; in test [6], > 46 µM; in test [7] it was > 9.22 µM. For the same molecule, the figures for the activity change, negative = inhibition in [2] and in [4] were 3.6% and 8.92%, respectively. Further, the Potency entry in test [3], in test [8] and in test [9] was “inactive” in each case. Also, the activity, negative = inhibition in [5] was 13.8%.

Turning to `Cn1c(=O)c2[nH]c(COCc3nc4c([nH]3)c(=O)n(C)c(=O)n4C)nc2n(C)c1=O`, the figures for the Potency in [1], in test [6] and in test [7] were > 11.4 µM, > 46 µM and > 9.22 µM, respectively. The values for the activity change, negative = inhibition in [2], in test [3] and in test [4] were 6.66%, 4.5% [at 2.29 µM] and 5.77%, respectively. In addition, in test [5], the activity, negative = inhibition is -2.27%. Also, the Potency entry in test [8] and in test [9] was “inactive” each time.

As for `NS(=O)(=O)c1ccc(NCc2nc3ccccc3[nH]2)cc1`, the Potency in test [1] is > 11.4 µM; in [6], > 46 µM; in test [7], > 9.22 µM. Besides, the activity change, negative = inhibition is 2.25% in test [2], -18.8% [at 2.29 µM] in test [3] and 8.2% in test [4]. In test [5], the activity, negative = inhibition is 9.55%. The Potency result in test [8] and in [9] was “inactive” in each case.

As to `NC(N)=NC[C@@H]1CCCCCCN1`, the Potency in test [1] is > 11.4 µM; in test [6] it was > 46 µM; in test [7], > 9.22 µM. Moreover, the activity change, negative = inhibition is 2% in test [2] and 4.87% in test [4]. For the same molecule, the Potency result in test [3], in test [8] and in test [9] was “inactive” each time. Also, the activity, negative = inhibition in test [5] was -5.43%.

For `O=C(O)c1ccc([N+](=O)[O-])c(P(=O)(O)O)c1`, the Potency in [1] was > 11.4 µM; in [6], > 46 µM; in [7] it was > 9.22 µM. The activity change, negative = inhibition in test [2] was -2.71%; in test [4] it was 12.7%. The Potency result in [3], in test [8] and in test [9] was “inactive” in each case. The activity, negative = inhibition in test [5] is -0.293%.

In the case of `CC1CCC(C(=O)O)([C@H](Br)C(=O)O)CC1` (some centres undefined), the Potency in test [1] is > 11.4 µM; in test [6] it was > 46 µM; in test [7], > 9.22 µM. Further, the activity change, negative = inhibition in [2] was -2.54%; in test [4], 13.7%. Further, the Potency entry in test [3], in test [8] and in test [9] was “inactive” throughout. The activity, negative = inhibition in test [5] was 8%.

In the case of `O=CN1CCN(C[C@H](O)CN2CCCCC2)CC1`, the Potency was > 11.4 µM in [1], > 46 µM in test [6] and > 9.22 µM in [7]. The activity change, negative = inhibition in test [2] is 9%; in [3] it was -17.6% [at 2.29 µM]; in test [4], -4.36%. Besides, in test [5], the activity, negative = inhibition was 8.12%. Moreover, the Potency entry in [8] and in test [9] was “inactive” in each case.
